Measurements published in the supplement of paper PMC11732987, “Enantioselective OTUD7B fragment discovery through chemoproteomics screening and high-throughput optimisation” (Communications Chemistry, 2025).

Target: T1, USP38 (UniProt Q8NB14)
T1 sequence (whole entry): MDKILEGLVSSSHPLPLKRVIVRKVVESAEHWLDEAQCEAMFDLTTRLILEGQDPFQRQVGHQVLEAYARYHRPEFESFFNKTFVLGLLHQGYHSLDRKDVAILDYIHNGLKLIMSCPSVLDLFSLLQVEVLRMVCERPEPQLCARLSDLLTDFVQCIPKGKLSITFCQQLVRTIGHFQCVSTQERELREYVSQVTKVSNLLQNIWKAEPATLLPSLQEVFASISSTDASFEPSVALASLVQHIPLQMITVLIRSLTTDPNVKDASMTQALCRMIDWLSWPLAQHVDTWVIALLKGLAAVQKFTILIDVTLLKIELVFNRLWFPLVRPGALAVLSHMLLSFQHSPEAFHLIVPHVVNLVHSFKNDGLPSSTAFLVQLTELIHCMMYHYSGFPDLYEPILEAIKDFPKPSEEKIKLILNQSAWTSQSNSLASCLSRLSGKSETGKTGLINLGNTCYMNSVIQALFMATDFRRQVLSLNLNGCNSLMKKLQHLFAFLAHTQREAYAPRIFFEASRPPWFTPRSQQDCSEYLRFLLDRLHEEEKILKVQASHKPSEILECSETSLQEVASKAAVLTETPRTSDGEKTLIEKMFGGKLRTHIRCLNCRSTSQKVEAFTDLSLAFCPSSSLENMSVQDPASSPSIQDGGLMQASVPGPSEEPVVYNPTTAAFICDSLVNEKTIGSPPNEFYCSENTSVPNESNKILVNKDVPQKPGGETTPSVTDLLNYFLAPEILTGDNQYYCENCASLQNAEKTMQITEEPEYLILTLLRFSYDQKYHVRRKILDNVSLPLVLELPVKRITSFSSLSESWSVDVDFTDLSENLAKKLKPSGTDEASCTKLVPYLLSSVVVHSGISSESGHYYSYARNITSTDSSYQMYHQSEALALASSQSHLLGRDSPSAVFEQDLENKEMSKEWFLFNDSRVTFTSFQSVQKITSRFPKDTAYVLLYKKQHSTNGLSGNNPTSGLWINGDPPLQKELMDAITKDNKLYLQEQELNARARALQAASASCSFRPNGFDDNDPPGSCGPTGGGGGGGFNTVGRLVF
Assay: log2 ratio of Biotin-Ahx-Ub-VS probe labelling (compound/DMSO); higher = less target engagement, active = hit call of the paper (q ≤ 0.05, log2 ratio ≤ -1)
Details: compound concentration: 50uM; treatment time: 3 h
Protocol: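 Round 2 competitive ABPP in HEK293T lysate. Purified HTC-D2B compounds were tested at 50 and 200 µM for 3 h, followed by Biotin-Ahx-Ub-VS enrichment and diaPASEF LC-MS/MS. Values are the average log2 ratio (compound/DMSO) from an unpaired t-test (n=3 treated, n=26 DMSO).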

log2 ratio of Biotin-Ahx-Ub-VS probe labelling, inactive:
CN(Cc1ccccc1)C(=O)CCl -0.0215
CN(Cc1cccc(Br)c1)C(=O)CCl 0.171
CCCC1c2cc(OC)c(OC)cc2CCN1C(=O)CCl (stereo unspecified) -0.184
O=C(CCl)N1CCc2cc(Cl)c(Cl)cc2C1 0.253
O=C(CCl)N[C@H]1CCCc2ccccc21 0.0645
O=C(CCl)N1CCc2nc(-c3ccccc3)ncc2C1 0.272
O=C(CCl)N1Cc2sccc2C(O)C1 (stereo unspecified) 0.173
Cc1ccccc1COc1cccc(CN(C)C(=O)CCl)c1 -0.192
O=C(CCl)NC1CCSc2ccccc21 (stereo unspecified) 0.05
Cl.Cl.O=C(CCl)N1CCc2nc(N3CCN(c4ccc(F)cc4)CC3)ncc2C1 0.202
O=C(CCl)N1CCc2nocc2C1 -0.0321
COc1ccc(CN(C)C(=O)CCl)cc1 0.023
O=C(CCl)N1CCc2scc(Br)c2C1 0.0294
CCC1c2cc(Cl)c(OC)cc2CCN1C(=O)CCl (stereo unspecified) 0.207
O=C(CCl)NC1CCOc2ccc(Cl)cc21 (stereo unspecified) 0.126
O=C(CCl)NC(c1cccs1)C1CCCC1 (stereo unspecified) 0.192
O=C(CCl)NC1CCCc2ccccc21 (stereo unspecified) 0.0146
COc1cccc(CN(CCCc2ccccc2)C(=O)CCl)c1 -0.105

Same assay, conditions: compound concentration: 200uM; treatment time: 3 h

log2 ratio of Biotin-Ahx-Ub-VS probe labelling, inactive:
CN(Cc1ccccc1)C(=O)CCl -0.641
CN(Cc1cccc(Br)c1)C(=O)CCl -0.322
CCCC1c2cc(OC)c(OC)cc2CCN1C(=O)CCl (stereo unspecified) -0.48
O=C(CCl)N1CCc2cc(Cl)c(Cl)cc2C1 -0.962
O=C(CCl)N[C@H]1CCCc2ccccc21 -0.252
O=C(CCl)N1CCc2nc(-c3ccccc3)ncc2C1 -0.407
O=C(CCl)N1Cc2sccc2C(O)C1 (stereo unspecified) -0.212
Cc1ccccc1COc1cccc(CN(C)C(=O)CCl)c1 -0.383
O=C(CCl)NC1CCSc2ccccc21 (stereo unspecified) -0.3
Cl.Cl.O=C(CCl)N1CCc2nc(N3CCN(c4ccc(F)cc4)CC3)ncc2C1 -0.918
O=C(CCl)N1CCc2nocc2C1 -0.473
COc1ccc(CN(C)C(=O)CCl)cc1 -0.826
O=C(CCl)N1CCc2scc(Br)c2C1 -0.844
CCC1c2cc(Cl)c(OC)cc2CCN1C(=O)CCl (stereo unspecified) -0.934
O=C(CCl)NC1CCOc2ccc(Cl)cc21 (stereo unspecified) -0.261
O=C(CCl)NC(c1cccs1)C1CCCC1 (stereo unspecified) -0.22
O=C(CCl)NC1CCCc2ccccc21 (stereo unspecified) -0.162
COc1cccc(CN(CCCc2ccccc2)C(=O)CCl)c1 -0.679
